Data as given in PubChem BioAssay.
Calls of active or inactive are those of the source.

Experiments:
[1] = binders of probe aFSTL3 on microarray, primary screen, stem cell growth factor project, biochemical, small-molecule microarray, fluorescence 635/667 (AID 1064); details: higher = more signal;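 further: measures binding of the biotinylated anti-FSTL3 antibody to printed compounds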
[2] = binders from COS7 lysate, DM2A8 probe, primary screen, torsin A project, cell lysate, small-molecule microarray, fluorescence 635/667 (AID 1065); details: higher = more signal, COS7 lysate expressing mutant human TOR1A
[3] = binders of probe aFGF2 on microarray, primary screen, stem cell growth factor project, biochemical, small-molecule microarray, fluorescence 635/667 (AID 1067); details: higher = more signal;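 further: measures binding of biotinylated aFGF2 protein to printed compounds on slides; z-score merges feature fluorescence and signal-to-noise across triplicate slides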
[4] = binders of probe aFGF10 on microarray, primary screen, stem cell growth factor project, biochemical, small-molecule microarray, fluorescence 635/667 (AID 1071); details: higher = more signal;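 further: score merges 667 nm spot intensity and signal to noise from triplicate slides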
[5] = biological target: Neurogenic locus notch homolog protein 2 (Homo sapiens) (UniProt Q04721); experiment: Notch2 binders on small-molecule microarrays, primary screen, biochemical, small-molecule microarray, 635 nm fluorescence, stem cell growth factors (AID 1073); details: Notch2 binding, higher = more signal
Chain of Neurogenic locus notch homolog protein 2 (Homo sapiens) (Q04721 whole entry, looked up, canonical isoform): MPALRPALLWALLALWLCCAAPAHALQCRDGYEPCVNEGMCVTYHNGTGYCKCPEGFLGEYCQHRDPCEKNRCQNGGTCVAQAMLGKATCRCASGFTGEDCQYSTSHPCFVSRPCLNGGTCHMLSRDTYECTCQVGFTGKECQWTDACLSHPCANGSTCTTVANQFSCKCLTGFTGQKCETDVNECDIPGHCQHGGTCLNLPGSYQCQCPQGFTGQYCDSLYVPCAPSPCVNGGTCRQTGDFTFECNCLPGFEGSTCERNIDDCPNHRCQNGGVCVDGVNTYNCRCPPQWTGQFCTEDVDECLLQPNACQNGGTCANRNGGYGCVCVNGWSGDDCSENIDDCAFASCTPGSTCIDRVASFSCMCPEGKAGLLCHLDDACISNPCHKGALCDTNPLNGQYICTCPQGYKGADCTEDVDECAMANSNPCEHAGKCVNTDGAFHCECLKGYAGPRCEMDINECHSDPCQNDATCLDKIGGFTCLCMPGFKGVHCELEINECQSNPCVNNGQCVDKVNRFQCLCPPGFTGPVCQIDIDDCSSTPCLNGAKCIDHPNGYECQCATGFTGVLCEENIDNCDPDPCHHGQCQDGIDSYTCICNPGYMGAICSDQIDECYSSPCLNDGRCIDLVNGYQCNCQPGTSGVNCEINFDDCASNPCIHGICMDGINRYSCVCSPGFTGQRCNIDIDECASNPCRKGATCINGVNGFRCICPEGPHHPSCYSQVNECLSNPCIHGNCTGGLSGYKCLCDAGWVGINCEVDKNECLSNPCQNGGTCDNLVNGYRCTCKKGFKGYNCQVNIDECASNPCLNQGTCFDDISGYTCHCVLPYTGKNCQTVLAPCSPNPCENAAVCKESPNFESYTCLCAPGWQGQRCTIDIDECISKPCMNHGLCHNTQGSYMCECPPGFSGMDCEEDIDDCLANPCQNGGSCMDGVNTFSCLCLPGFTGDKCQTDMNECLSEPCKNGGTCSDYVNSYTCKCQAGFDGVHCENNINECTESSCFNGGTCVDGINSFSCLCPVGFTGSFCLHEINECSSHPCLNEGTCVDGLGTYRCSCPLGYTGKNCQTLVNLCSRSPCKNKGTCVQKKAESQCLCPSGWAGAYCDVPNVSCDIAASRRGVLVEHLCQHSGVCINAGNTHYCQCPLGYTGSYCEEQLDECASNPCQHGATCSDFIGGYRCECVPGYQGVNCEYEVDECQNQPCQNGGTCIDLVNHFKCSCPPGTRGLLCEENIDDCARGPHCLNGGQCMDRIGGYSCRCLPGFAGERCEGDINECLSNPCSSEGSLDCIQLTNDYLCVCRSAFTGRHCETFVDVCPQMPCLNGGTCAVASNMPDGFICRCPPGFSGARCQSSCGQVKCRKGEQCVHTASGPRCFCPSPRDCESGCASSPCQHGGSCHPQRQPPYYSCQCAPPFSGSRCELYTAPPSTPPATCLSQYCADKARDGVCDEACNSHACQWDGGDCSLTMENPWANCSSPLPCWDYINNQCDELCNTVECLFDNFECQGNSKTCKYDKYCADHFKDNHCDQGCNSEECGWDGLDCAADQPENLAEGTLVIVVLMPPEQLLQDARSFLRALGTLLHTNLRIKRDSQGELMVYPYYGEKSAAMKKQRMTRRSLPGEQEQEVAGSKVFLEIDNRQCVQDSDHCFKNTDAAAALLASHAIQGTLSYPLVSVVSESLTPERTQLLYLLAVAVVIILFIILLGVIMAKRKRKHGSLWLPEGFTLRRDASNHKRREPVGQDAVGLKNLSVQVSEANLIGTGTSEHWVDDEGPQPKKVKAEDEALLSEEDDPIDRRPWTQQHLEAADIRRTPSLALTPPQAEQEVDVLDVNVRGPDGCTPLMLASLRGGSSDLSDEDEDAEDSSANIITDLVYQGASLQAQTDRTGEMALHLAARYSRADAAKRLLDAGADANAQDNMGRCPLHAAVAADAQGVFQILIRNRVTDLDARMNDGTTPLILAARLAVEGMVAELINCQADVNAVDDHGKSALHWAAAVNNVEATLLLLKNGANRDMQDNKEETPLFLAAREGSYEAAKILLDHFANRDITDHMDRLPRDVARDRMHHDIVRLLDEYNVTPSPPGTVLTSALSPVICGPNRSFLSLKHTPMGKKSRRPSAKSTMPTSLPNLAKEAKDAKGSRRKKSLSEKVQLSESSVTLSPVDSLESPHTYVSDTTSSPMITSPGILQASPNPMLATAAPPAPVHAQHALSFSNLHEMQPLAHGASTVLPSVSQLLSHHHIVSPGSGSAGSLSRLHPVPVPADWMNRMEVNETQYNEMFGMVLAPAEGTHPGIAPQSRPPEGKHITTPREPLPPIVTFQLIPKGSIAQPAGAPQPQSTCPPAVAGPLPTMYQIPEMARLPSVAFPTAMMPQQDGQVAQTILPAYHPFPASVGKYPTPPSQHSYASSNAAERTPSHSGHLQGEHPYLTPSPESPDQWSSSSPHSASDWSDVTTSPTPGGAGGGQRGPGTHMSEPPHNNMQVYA

[6] = biological target: Pro-neuregulin-1, membrane-bound isoform (Homo sapiens) (UniProt Q02297); experiment: NRG1 binders on small-molecule microarrays, primary screen, psychiatric disease protein project, biochemical, small-molecule microarray, fluorescence 635/667 (AID 1075); details: NRG1 binding, 635 nm fluorescence, higher = more signal;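 further: score combines 667 nm spot fluorescence with signal to noise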
Chain of Pro-neuregulin-1, membrane-bound isoform (Homo sapiens) (Q02297 whole entry, looked up, the tested form may be a part, canonical isoform): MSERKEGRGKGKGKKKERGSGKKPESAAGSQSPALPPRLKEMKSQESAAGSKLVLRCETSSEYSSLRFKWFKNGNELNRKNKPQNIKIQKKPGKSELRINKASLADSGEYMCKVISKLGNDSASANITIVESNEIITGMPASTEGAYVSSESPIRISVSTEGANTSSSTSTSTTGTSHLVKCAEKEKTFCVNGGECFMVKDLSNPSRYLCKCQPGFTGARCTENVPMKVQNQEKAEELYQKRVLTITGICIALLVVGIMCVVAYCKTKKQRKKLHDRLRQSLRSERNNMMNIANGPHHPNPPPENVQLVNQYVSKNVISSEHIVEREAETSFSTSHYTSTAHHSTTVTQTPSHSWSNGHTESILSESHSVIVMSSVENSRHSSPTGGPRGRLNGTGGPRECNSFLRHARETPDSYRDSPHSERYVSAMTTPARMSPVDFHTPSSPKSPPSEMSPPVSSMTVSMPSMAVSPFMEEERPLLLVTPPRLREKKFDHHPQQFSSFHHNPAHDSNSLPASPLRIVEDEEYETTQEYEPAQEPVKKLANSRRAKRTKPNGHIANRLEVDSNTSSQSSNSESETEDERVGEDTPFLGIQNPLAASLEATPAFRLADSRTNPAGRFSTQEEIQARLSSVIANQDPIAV

[7] = tested on: Neuregulin-1 EGF-like domain; experiment: binders of neuregulin-1 EGF-like domain, primary screen, biochemical, small-molecule microarray, 635 nm fluorescence (AID 1081); details: small-molecule microarray binding, higher = more signal;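 further: binding of the protein to compounds printed on small-molecule microarray slides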
[8] = FRG1 promoter luciferase signal modulators, primary screen, FRG1 inhibition for FSHD, cell-based, C2C12 myotubes, firefly/Renilla luciferase, luminescence (AID 1084); details: higher = more signal, called active from +8 up or from −8 down
[9] = binders of probe aFST on microarray, primary screen, stem cell growth factor project, biochemical, small-molecule microarray, fluorescence 635/667 (AID 1086); details: higher = more signal;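 further: score merges 667 nm fluorescence with signal-to-noise of each printed compound spot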
[10] = binders of probe aHhip on microarray, primary screen, stem cell growth factor project, biochemical, small-molecule microarray, fluorescence 635/667 (AID 1087); details: higher = more signal;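 further: score merges spot fluorescence at 667nm with spot signal to noise ratio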
[11] = tested on: PRMT1 (protein arginine N-methyltransferase 1); experiment: PRMT1 binders on small-molecule microarrays, primary screen, biochemical, small-molecule microarray, 635 nm fluorescence (AID 1088); details: small-molecule microarray binding, higher = more signal;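 further: binding of Prmt1 protein to compounds spotted on small-molecule microarray slides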
[12] = yeast growth modulation, basal conditions, primary screen, YJM789 clinical isolate, OD600, 24 h (AID 1089);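 further: growth of clinical yeast isolate S. cerevisiae YJM 789 seeded 1000 cells per well; test concentration not given here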; details: S. cerevisiae YJM789 growth, higher = more signal, called active from +8 up or from −8 down
[13] = fission yeast growth modulation, primary screen, strain 972, OD600, 24 h, no modulator (AID 1090);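 further: basal condition with compound alone and no growth modifier present; test concentration not given here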; details: S. pombe 972 growth, higher = more signal, called active from +8 up or from −8 down
[14] = S. cerevisiae growth modulation with rapamycin, primary screen, strain BY4716, OD600, 96 h (AID 1091); details: higher = more signal, called active from +8 up or from −8 down; further: test concentration not given here
[15] = biological target: Torsin-1A-interacting protein 2 (Homo sapiens) (UniProt Q8NFQ8); experiment: LULL1 binders on small-molecule microarray, primary screen, cell lysate, human LULL1 lysate, 635/667 nm fluorescence (AID 1092); details: hLULL1 lysate binding, 635 nm fluorescence, higher = more signal;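 further: probe is lysate of COS7 cells overexpressing human LULL1; score merges per-feature 667 nm fluorescence with signal-to-noise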
Chain of Torsin-1A-interacting protein 2 (Homo sapiens) (Q8NFQ8 whole entry, looked up): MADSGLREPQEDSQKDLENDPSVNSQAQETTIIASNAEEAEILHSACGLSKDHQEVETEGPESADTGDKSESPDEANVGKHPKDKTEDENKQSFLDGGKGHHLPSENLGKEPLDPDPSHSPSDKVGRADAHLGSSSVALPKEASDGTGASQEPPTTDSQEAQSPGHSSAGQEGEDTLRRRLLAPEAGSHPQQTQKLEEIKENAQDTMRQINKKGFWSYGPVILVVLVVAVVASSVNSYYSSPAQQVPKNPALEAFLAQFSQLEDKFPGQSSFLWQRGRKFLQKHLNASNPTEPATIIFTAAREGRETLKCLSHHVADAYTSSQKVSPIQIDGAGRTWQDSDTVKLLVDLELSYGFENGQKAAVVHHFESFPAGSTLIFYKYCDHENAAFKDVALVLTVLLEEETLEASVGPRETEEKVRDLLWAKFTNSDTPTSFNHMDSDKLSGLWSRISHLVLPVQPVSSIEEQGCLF

[16] = E. coli growth modulation, two-sided OD650, primary screen, E. coli filamentation project, strain DRC41, 24 h (AID 1093); details: OD650, 24 h, higher = more signal, called active from +8 up or from −8 down;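 further: MC1000 strain lacking acrAB efflux and sulA so SOS filamentation is blocked; test concentration not given here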
[17] = small-molecule microarray binders of probe aLefty2, primary screen, biochemical, biotinylated probe, 635/667 nm fluorescence (AID 1094); details: higher = more signal;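 further: score merges spot fluorescence near 667 nm with spot signal-to-noise ratio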
[18] = tested on: Noggin (protein binding on small-molecule microarray); experiment: Noggin binders on small-molecule microarray, primary screen, biochemical, 635/667 nm fluorescence (AID 1095); details: 635 nm fluorescence, higher = more signal;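 further: score merges 667 nm feature fluorescence with signal to noise over triplicate slides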
[19] = biological target: Neurogenic locus notch homolog protein 3 (Homo sapiens) (UniProt Q9UM47); experiment: NOTCH3 binders on small-molecule microarray, primary screen, biochemical, 635/667 nm fluorescence (AID 1096); details: NOTCH3 binding, 635 nm fluorescence, higher = more signal
[20] = small-molecule microarray binders of probe aEGFR, primary screen, biochemical, biotinylated probe, 635/667 nm fluorescence (AID 1097); details: higher = more signal;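 further: probe is a biotinylated anti-EGFR antibody binding compounds printed on slides; score combines fluorescence near 667 nm and signal to noise of each spot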

| Structure (SMILES) | composite z-score [1] | composite z-score [2] | composite z-score [3] | composite z-score [4] | composite z-score [5] | composite z-score [6] | composite z-score [7] | z-score [8] | composite z-score [9] | composite z-score [10] | composite z-score [11] | z-score [12] | z-score [13] | z-score [14] | composite z-score [15] | z-score [16] | composite z-score [17] | composite z-score [18] | composite z-score [19] | composite z-score [20] |
| --- | --- | --- | --- | --- | --- | --- | --- | --- | --- | --- | --- | --- | --- | --- | --- | --- | --- | --- | --- | --- |
| C=C(COC)/C(=C/C[C@@H](OC(=O)c1ccncc1)c1ccccc1OCCO)c1cc(C(=O)OC)ccc1OC | 0.232 | -0.72 | -0.0718 | 0.263 | -0.381 | -0.33 | 0.851 | -1.87 (inactive) | -0.3 | -0.0645 | 0.768 | -0.833 (inactive) | -0.778 (inactive) | 0.351 (inactive) | 0.703 | 0.0184 (inactive) | -0.106 | -0.341 | -0.0686 | -0.178 |
| C=CCNC(=O)[C@@H]1[C@H]2C(=O)O[C@H](c3ccccc3)[C@H](c3ccccc3)N2[C@H](c2ccc(O)cc2)[C@@]12C(=O)N(C(=O)OCCOC)c1ccc(C#CCCO)cc12 | -0.0125 | 0.376 | -0.0222 | 0.82 | 0.258 | 1.05 | 1.35 | 0.354 (inactive) | 0.256 | 0.0274 | 1.41 | 0.434 (inactive) | 0.53 (inactive) | 1.17 (inactive) | 2.57 | -0.369 (inactive) | 0.0278 | 0.686 | 0.52 | 0.189 |
| C=CCNC(=O)[C@H]1[C@@H]2C(=O)O[C@@H](c3ccccc3)[C@@H](c3ccccc3)N2[C@@H](c2ccc(OCCO)cc2)[C@]12C(=O)Nc1ccc(C#CCNC(N)=O)cc12 | 0.264 | 0.311 | 0.0015 | 0.641 | 0.112 | 0.883 | 0.817 | -0.651 (inactive) | 1.28 | 0.0623 | 1.56 | 2.34 (inactive) | 1.48 (inactive) | 4.76 (inactive) | 1.98 | 0.714 (inactive) | 0.155 | 1.1 | 1.07 | 0.0562 |
| CCOC(=O)C=Cc1cc(F)ccc1O | 0.0251 | 0.17 | 0.0087 | 0.207 | -0.0641 | -0.0469 | 0.398 | 0.808 (inactive) | -0.0919 | 0.0524 | 0.311 | -26.6 (active) | -15.2 (active) | -1.06 (inactive) | 0.905 | -0.624 (inactive) | -0.0446 | -0.173 | -0.18 | -0.233 |
| C=C(C)C1CCC(C(O)C2C=CC3C(=O)N(C)C(=O)C3N2Nc2cc(OC)c(OC)c(OC)c2)CC1 (stereo not given) | 0.735 | 0.287 | 0.115 | 0.334 | 1.57 | 1.97 | 1.29 | 1.12 (inactive) | 1.07 | -0.0296 | 1.51 | 0.367 (inactive) | 0.458 (inactive) | 0.0769 (inactive) | 3.28 | -1.37 (inactive) | 0.0361 | 0.205 | 1.02 | 0.0763 |
| COCCCNC(=O)[C@@]1(c2ccc([N+](=O)[O-])cc2)CC(=O)N(CC23CC4CC(CC(C4)C2)C3)[C@@H]1c1ccc(CO)cc1I | 0.456 | -0.243 | -0.034 | 0.246 | 0.218 | 1.13 | 1.3 | -2.2 (inactive) | 0.15 | -0.236 | 1.3 | 1.01 (inactive) | 1.08 (inactive) | 4.92 (inactive) | 1.75 | -0.254 (inactive) | 0.0283 | 0.26 | 0.341 | -0.183 |
| COc1ccc(C#Cc2ccc3c(c2)[C@]2(C(=O)N3)[C@H](C(=O)N3CCCCCCC3)[C@H]3C(=O)O[C@H](c4ccccc4)[C@H](c4ccccc4)N3[C@@H]2c2ccc(O)cc2)cc1 | 2.46 | 0.578 | 0.102 | 0.295 | 0.97 | -0.234 | 1.24 | 0.626 (inactive) | 2.24 | 0.606 | 1.56 | -0.0118 (inactive) | 0.0345 (inactive) | 0.595 (inactive) | 3.12 | 0.209 (inactive) | 1 | 0.719 | 1.1 | 0.426 |
| O=C1OCCC=C[C@H]2OC34C=CCN(c5ccc(Cl)cc5)C(=O)[C@H]3N(CCCCCCO)C(=O)[C@@H]4C12 (stereo not given in full) | 0.43 | -0.0789 | -0.116 | -0.683 | -0.879 | -0.221 | 1.24 | 0.45 (inactive) | -0.257 | -0.226 | 0.117 | 0.115 (inactive) | -1.1 (inactive) | -0.337 (inactive) | 0.455 | 1.78 (inactive) | -0.139 | -0.979 | -0.379 | -0.191 |
| COc1cc(NN2C(C(O)c3ccccc3)C=CC3C(=O)N(C)C(=O)C32)cc(OC)c1OC (stereo not given) | 0.0217 | 0.48 | 0.0074 | 0.371 | 1.34 | 1.88 | 1.36 | 0.359 (inactive) | 0.4 | -0.0672 | 1.53 | 0.679 (inactive) | 0.529 (inactive) | 0.328 (inactive) | 2.98 | -0.852 (inactive) | 0.12 | 0.27 | 0.832 | -0.0581 |
| CS(=O)(=O)CCOC(=O)C1=CC(CCCO)=CC(C2CC2)N(Cc2cccc(OC(F)(F)F)c2)C=C1C(=O)OCCS(C)(=O)=O (stereo not given) | -0.527 | 0.314 | -0.0734 | 0.147 | -0.116 | 1.07 | 0.897 | 0.677 (inactive) | 0.0187 | -0.0994 | 0.757 | -0.725 (inactive) | -2.34 (inactive) | -1.75 (inactive) | 2.29 | -0.917 (inactive) | 0.203 | -0.0678 | 0.0213 | -0.106 |
